Measured values: PubChem BioAssay (NCATS)
Where “and” joins values, the source holds several entries; their conditions need not be identical. Equal entries are not always repeated. Records with an inconclusive call do not appear. Some structures have more than one record in an assay (separate samples or runs), and their calls can disagree. Calls of active or inactive are those of the source. Calls come from the whole dose curve; as a rule, active = well fitted curve in the direction sought with a large enough effect; inconclusive = small, poorly fitted or top-dose-only effect, or another doubt; inactive = no such curve, though single readings can be large; an effect the other way counts as inactive or inconclusive.

What was measured:
[1] = biological target: Rap guanine nucleotide exchange factor 3 (Homo sapiens) (UniProt O95398); experiment: Confirmatory qHTS for agonist of cAMP-regulated guanine nucleotide exchange factor 3 (EPAC1) (AID 1645881);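 note: EPAC1 catalysed release of BODIPY-GDP from Rap1B seen as fluorescence loss; 100% = effect of cAMP agonist control; nearly all actives have a fitted effect of over 75% in size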
[2] = biological target: Rap guanine nucleotide exchange factor 4 (Homo sapiens) (UniProt Q8WZA2); experiment: Confirmatory qHTS for agonist of cAMP-regulated guanine nucleotide exchange factor 4 (EPAC2) (AID 1645884);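 note: nucleotide exchange releases bodipy-GDP from Rap1 and this lowers its fluorescence; % is set by controls: 0 for no effect and ±100 for the full control effect; nearly all actives have a fitted effect of over 65% in size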
[3] = biological target: Rap guanine nucleotide exchange factor 4 (Homo sapiens) (UniProt Q8WZA2); experiment: Confirmatory qHTS for antagonist of cAMP-regulated guanine nucleotide exchange factor 4 (EPAC2) (AID 1645885); note: nearly all actives have a fitted effect of over 25% in size; note: potency is the fitted concentration of half-maximal effect
[4] = biological target: Rap guanine nucleotide exchange factor 3 (Homo sapiens) (UniProt O95398); experiment: Counterscreen qHTS for agonist of cAMP-regulated guanine nucleotide exchange factor 3 (EPAC1) (AID 1645889); note: nearly all actives have a fitted effect of over 40% in size; note: potency is the fitted concentration of half-maximal effect; for activation: % of control where 0% means no effect
Summary of the method: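 Rap1B–BODIPY-GDP (250 nM) with 50 uM GDP; compounds pin-transferred to 9.74 nM–152 uM final (activator) or from 7.32 nM upwards (inhibitor). Fluorescence Ex/Em 480/540 nm read at 5 and 30 min, then after adding cAMP or buffer, at room temperature.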

Rap guanine nucleotide exchange factor 3 (Homo sapiens), sequence (O95398 whole entry, looked up): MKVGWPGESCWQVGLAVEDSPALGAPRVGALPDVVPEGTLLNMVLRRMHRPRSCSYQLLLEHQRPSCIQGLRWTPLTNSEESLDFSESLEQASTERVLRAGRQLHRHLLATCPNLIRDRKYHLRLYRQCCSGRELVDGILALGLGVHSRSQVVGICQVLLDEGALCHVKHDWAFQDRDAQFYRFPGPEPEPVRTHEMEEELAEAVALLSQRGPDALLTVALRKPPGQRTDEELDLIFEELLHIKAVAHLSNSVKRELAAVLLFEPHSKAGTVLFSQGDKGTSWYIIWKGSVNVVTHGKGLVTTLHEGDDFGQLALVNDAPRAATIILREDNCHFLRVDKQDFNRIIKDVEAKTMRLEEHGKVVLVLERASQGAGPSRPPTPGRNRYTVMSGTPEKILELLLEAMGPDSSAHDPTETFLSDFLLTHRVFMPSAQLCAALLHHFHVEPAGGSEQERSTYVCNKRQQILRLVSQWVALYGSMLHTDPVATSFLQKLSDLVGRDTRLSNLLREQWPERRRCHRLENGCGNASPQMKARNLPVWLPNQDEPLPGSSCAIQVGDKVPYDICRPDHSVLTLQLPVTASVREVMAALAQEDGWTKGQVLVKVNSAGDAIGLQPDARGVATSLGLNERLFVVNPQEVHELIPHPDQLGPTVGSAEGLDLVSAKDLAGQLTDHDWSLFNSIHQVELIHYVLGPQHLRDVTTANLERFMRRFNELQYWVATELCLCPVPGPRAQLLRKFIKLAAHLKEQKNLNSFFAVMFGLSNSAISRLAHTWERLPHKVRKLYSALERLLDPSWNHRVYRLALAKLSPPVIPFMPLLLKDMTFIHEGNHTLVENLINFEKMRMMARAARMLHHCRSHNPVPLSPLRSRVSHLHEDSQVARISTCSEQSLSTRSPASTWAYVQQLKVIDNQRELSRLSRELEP
Rap guanine nucleotide exchange factor 4 (Homo sapiens), sequence (Q8WZA2 whole entry, looked up): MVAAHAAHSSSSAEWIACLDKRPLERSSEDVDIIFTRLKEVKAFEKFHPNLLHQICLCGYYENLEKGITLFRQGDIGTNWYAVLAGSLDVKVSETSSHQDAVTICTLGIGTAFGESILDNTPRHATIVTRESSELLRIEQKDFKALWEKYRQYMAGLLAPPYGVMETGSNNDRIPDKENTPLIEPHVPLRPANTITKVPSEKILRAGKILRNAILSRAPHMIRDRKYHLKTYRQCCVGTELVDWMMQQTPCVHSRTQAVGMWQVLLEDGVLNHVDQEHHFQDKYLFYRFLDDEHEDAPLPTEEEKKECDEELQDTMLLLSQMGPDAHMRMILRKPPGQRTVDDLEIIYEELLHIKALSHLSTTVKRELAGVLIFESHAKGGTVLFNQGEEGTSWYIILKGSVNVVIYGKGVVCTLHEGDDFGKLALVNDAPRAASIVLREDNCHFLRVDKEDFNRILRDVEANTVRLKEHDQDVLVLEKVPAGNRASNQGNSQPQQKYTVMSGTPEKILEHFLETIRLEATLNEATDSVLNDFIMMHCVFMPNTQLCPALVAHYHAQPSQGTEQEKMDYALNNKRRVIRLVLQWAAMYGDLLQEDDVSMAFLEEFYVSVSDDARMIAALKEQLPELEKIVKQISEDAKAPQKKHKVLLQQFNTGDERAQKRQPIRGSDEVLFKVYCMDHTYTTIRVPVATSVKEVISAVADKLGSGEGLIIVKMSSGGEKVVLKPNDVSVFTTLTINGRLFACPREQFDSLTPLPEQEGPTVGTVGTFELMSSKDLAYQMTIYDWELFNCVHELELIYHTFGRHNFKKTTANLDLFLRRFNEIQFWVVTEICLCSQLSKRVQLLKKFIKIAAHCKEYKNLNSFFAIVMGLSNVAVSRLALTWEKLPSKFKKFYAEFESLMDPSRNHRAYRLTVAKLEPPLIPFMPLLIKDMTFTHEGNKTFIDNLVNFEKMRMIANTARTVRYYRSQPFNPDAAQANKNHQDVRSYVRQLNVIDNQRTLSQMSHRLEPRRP

N#C/C(=N\Nc1cccc(C(F)(F)F)c1)C(=O)c1ccsc1
inactive: Potency [1] | Potency [2] | Potency [3] | Potency [4]

C=CCNC(=O)c1oc2ccc(S(=O)(=O)N(CC)CC)cc2c1C
inactive: Potency [1] | Potency [2] | Potency [3] | Potency [4]

CCOC(=O)c1nc(C)nc(Sc2n[nH]c(-c3cc(Cl)cc(Cl)c3)n2)c1C
inactive: Potency [1] | activation [2] 2.66% [at 17.1 µM, percent relative to cAMP agonist control] | Potency [3] | activation [4] 19.4% [at 30.8 µM]

CC(=O)N(CCC(c1ccco1)C(C)C)Cc1ccc(Cl)cc1 (stereo not drawn)
inactive: Potency [1] | Potency [2] | Potency [3] | Potency [4]

COc1ccc(N2C(=O)CSC23C(=O)N(Cc2cccc(C(F)(F)F)c2)c2ccccc23)cc1 (stereo not drawn)
inactive: Potency [1] | Potency [2] | outcome [3] inactive [at 12.7 µM] | Potency [4]

COc1ccc2sc(-c3ccc(SC)cc3)c(C#CC(C)(C)O)c2c1
inactive: Potency [1] | Potency [2] | Potency [3] | Potency [4]

COCOCCn1cc(CN2CCS(=O)(=O)N(Cc3ccc(-c4ccc(OC)cc4)cc3)C(CC(C)C)C2=O)nn1 (stereo not drawn)
inactive: Potency [1] | Potency [2] | Potency [3] | Potency [4]

COCc1nc2ccccc2n1Cc1ccc(C(C)(C)C)cc1
inactive: Potency [1] | Potency [2] | Potency [3] | Potency [4]

CC1(C)CC(CCN(Cc2ccccc2)C(=O)c2ccco2)(c2ccccc2)CCO1 (stereo not drawn)
inactive: Potency [1] | Potency [2] | Potency [3] | Potency [4]

CCn1cc(CN2CCc3c([nH]c4ccccc34)C2c2cccc(OC)c2)c(C)n1 (stereo not drawn)
inactive: Potency [1] | activation [2] -1.07% [at 17.1 µM, percent relative to cAMP agonist control] | Potency [3] | activation [4] 8.44% [at 30.8 µM]

Cc1cc2c(cc1C)C(c1ccccc1OC(C)C)CC(=O)N2 (stereo not drawn)
inactive: Potency [1] | Potency [2] | Potency [4]
active: Potency [3] 33.8 µM

CCOc1ccccc1CNC(=O)Cn1nc(C)c2c(C)n(-c3ccc(C)cc3)nc2c1=O
inactive: Potency [1] | activation [2] -0.659% [at 17.1 µM, percent relative to cAMP agonist control] | Potency [3] | activation [4] 18.3% [at 30.8 µM]

Cc1occc1C(=O)N/N=C/C1=C(N2CCOCC2)C(=C/c2ccc(Cl)cc2Cl)/CC1
inactive: Potency [1] | Potency [2] | Potency [3] | Potency [4]

C=CCn1c(SCC(=O)Nc2cc(Cl)ccc2C(=O)O)nc2sc(C)c(C)c2c1=O
inactive: Potency [1] | activation [2] 10.1% [at 17.1 µM, percent relative to cAMP agonist control] | Potency [3] | activation [4] 1.53% [at 30.8 µM]

C[C@H](CO)N1C[C@H](C)[C@@H](CN(C)Cc2ccc(Cl)c(Cl)c2)Oc2c(NC(=O)CCC(F)(F)F)cccc2C1=O
active: Potency [3] 19 µM
inactive: Potency [1] | Potency [2] | Potency [4]

CCCCC[C@H](C)N1C[C@@H](COCc2ccccc2)Oc2cc(N3CC[C@@H](O)C3)ccc2S1(=O)=O
inactive: Potency [1] | activation [2] 6.13% [at 17.1 µM, percent relative to cAMP agonist control] | Potency [3] | activation [4] 5.17% [at 30.8 µM]

O=C(COC(=O)c1cccc(NS(=O)(=O)c2ccc(F)c(F)c2)c1)NC(=O)NC1CCCC1
inactive: Potency [1] | Potency [2] | Potency [3] | Potency [4]

C[C@H]1CN([C@@H](C)CO)S(=O)(=O)c2ccc(Br)cc2O[C@@H]1CN(C)Cc1ccccc1
inactive: Potency [1] | Potency [2] | Potency [4]
active: Potency [3] 23.9 µM

O=C(O)CN1C(=O)/C(=C\c2cccc(OCc3ccc(F)cc3)c2)SC1=S
inactive: Potency [1] | activation [2] 1.62% [at 17.1 µM, percent relative to cAMP agonist control] | Potency [3] | activation [4] 14.2% [at 30.8 µM]

CC(C)(C)OC(=O)N1CCC(c2c(C(=O)NCCN3CCC(Cc4ccccc4)CC3)cnn2-c2cccc(Cl)c2)CC1
inactive: Potency [1] | Potency [2] | Potency [3] | Potency [4]

CCOc1ccc(/C=C2\SC(=S)N(NS(=O)(=O)c3ccc(C)cc3)C2=O)cc1OC
inactive: Potency [1] | activation [2] 5.33% [at 17.1 µM, percent relative to cAMP agonist control] | Potency [3] | activation [4] -1.1% [at 30.8 µM]

C/C(=N\NS(=O)(=O)c1ccc(C(C)(C)C)cc1)c1ccccc1
inactive: Potency [1] | activation [2] 13.7% [at 17.1 µM, percent relative to cAMP agonist control] | Potency [3] | activation [4] 25% [at 30.8 µM]

CCc1ccc2c(c1)NC(=O)C2(C)Cc1ccc(C(F)(F)F)o1 (stereo not drawn)
inactive: Potency [1] | Potency [2] | Potency [3] | Potency [4]

C/C(=N\NC(=O)c1ccc(N/N=C(\C)c2ccc(O)cc2)cc1)c1ccc(O)cc1
inactive: Potency [1] | activation [2] 15.6% [at 17.1 µM, percent relative to cAMP agonist control] | Potency [3] | activation [4] 11.7% [at 30.8 µM]

C=CC(C)N1C(=O)S/C(=C\c2ccc(N3CCOCC3)cc2C)C1=O (stereo not drawn)
inactive: Potency [1] | Potency [2] | Potency [4]
active: Potency [3] 84.9 µM

COc1cccc(S(=O)(=O)Nc2ccc3c(c2)[C@@H]2C[C@@H](CC(=O)NCc4ccc(Cl)cc4)O[C@@H](CO)[C@@H]2O3)c1
inactive: Potency [1] | Potency [2] | Potency [3] | Potency [4]

COc1ccc(S(=O)(=O)Nc2cc(SCC(=O)O)c(O)c3ccccc23)cc1
active: Potency [4] 56.2 µM
inactive: Potency [1] | Potency [2] | Potency [3]

Cc1ccc(C)c(S(=O)(=O)N2CCN(C(=O)/C=C/c3ccco3)CC2)c1
inactive: Potency [1] | Potency [2] | Potency [3] | Potency [4]

Cc1oc2ccc(O)c(CN(C)Cc3ccccc3)c2c1C(=O)Nc1cccc(C(F)(F)F)c1
inactive: Potency [1] | Potency [2] | Potency [3] | Potency [4]

CCO[C@H]1OC(C(=O)NCc2ccccc2)=C[C@@H](c2ccc(C(F)(F)F)cc2)[C@@H]1CCCO
inactive: Potency [1] | Potency [2] | Potency [3] | Potency [4]

CCOC(=O)C1=C(C)NC(C)=C(C(=O)OCC)C1c1ccc([N+](=O)[O-])s1
inactive and 42.6 µM (active): Potency [3]
inactive: Potency [1] | Potency [2] | Potency [4]

O=C(Nc1ccc(Cl)cc1)Nc1ccccc1NS(=O)(=O)c1cccs1
inactive: Potency [1] | activation [2] 7.96% [at 17.1 µM, percent relative to cAMP agonist control] | Potency [3] | activation [4] 27.1% [at 30.8 µM]

Cc1cccc(N2CC(C(=O)Nc3nnc(SCC(=O)NCC4CCCO4)s3)CC2=O)c1 (stereo not drawn)
inactive: Potency [1] | Potency [2] | Potency [3] | Potency [4]

Cc1cccc(N2C(=O)C(O)=C(C(=O)c3cccs3)C2c2cccc(Oc3ccccc3)c2)n1 (stereo not drawn)
inactive: Potency [1] | Potency [2] | Potency [3] | Potency [4]

CCCc1[nH]c2ccc(C(=O)OC)cc2c1CCC
inactive: Potency [1] | Potency [2] | Potency [4]
active: Potency [3] 19 µM

CCC[C@H]1CC(=O)C=C(c2ccsc2)ON1C(=O)OC(C)(C)C
inactive: Potency [1] | Potency [2] | Potency [3] | Potency [4]

Cc1cc(C)nc(SCC(=O)c2ccc(C)c(C)c2)n1
inactive: Potency [1] | Potency [2] | Potency [4]
active: Potency [3] 13.5 µM

O=C(CSc1nccn1Cc1ccc(Cl)cc1)Nc1ccc2c(c1)OCO2
inactive: Potency [1] | Potency [2] | Potency [3] | Potency [4]

CCc1nc2ccc(C(=O)Nc3ccc(NC(C)=O)cc3)cn2c1N(C)CCC(C)C
inactive: Potency [1] | Potency [2] | Potency [3] | Potency [4]

O=S(=O)(c1ccc2nc(-c3ccco3)c(-c3ccco3)nc2c1)N1CCOCC1
inactive: Potency [1] | activation [2] 6.85% [at 17.1 µM, percent relative to cAMP agonist control] | Potency [3] | activation [4] 21.3% [at 30.8 µM]

COC(=O)CC1(c2ccc(OC)cc2)C(=O)c2ccccc2C1=O
inactive: Potency [1] | Potency [2] | Potency [3] | Potency [4]

FC(F)(F)c1cccc(CN2CCC(c3cc(-c4cccs4)n[nH]3)CC2)c1
inactive: Potency [1] | Potency [2] | Potency [3] | Potency [4]

CC1(C(=O)NS(=O)(=O)c2ccc3ccccc3c2)CCN1C(=O)Cc1ccc(-c2ccccc2)cc1 (stereo not drawn)
inactive: Potency [1] | activation [2] 1.72% [at 17.1 µM, percent relative to cAMP agonist control] | Potency [3] | activation [4] 21.8% [at 30.8 µM]

O=C(NCc1ccc(OC(F)(F)F)cc1)C1CC(c2ccccc2C(F)(F)F)=NO1 (stereo not drawn)
inactive: Potency [1] | activation [2] 4.05% [at 17.1 µM, percent relative to cAMP agonist control] | Potency [3] | activation [4] 3.19% [at 30.8 µM]

CC(C)C(=O)Nc1nc2c(s1)CC(C(C)(C)C)CC2 (stereo not drawn)
inactive: Potency [1] | Potency [2] | Potency [3] | Potency [4]

COc1ccc(C2CC(=O)c3c(O)cc(O)cc3O2)c(CC=C(C)C)c1OC (stereo not drawn)
active: Potency [3] 67.5 µM
inactive: Potency [1] | Potency [2] | Potency [4]

CCCC[C@H]1COCCS(=O)(=O)N1Cc1ccc(Br)cc1
inactive: Potency [1] | Potency [2] | Potency [3] | Potency [4]

O=C1NC[C@H](Cc2ccc(O)cc2)N(C[C@@H]2CCCN2C[C@H](Cc2ccc(O)cc2)N2C[C@H](Cc3ccccc3)N(CC3CCCCC3)C(=O)C2=O)C1=O
inactive: Potency [1] | activation [2] -4.51% [at 17.1 µM, percent relative to cAMP agonist control] | Potency [3] | activation [4] 17.8% [at 30.8 µM]

CC(C)(C)c1ccc(C(=O)N2CCCC(c3nc4c(nnn4Cc4cccc(F)c4)c(=O)[nH]3)C2)cc1 (stereo not drawn)
inactive: Potency [1] | Potency [2] | outcome [3] inactive [at 12.7 µM] | Potency [4]

CC(C)(C)c1ccc(S(=O)(=O)NC(=O)C2(C)CCN2C(=O)Cc2ccc(-c3ccccc3)cc2)cc1 (stereo not drawn)
inactive: Potency [1] | activation [2] -4.75% [at 17.1 µM, percent relative to cAMP agonist control] | Potency [3] | activation [4] 6.27% [at 30.8 µM]

COc1ccc(N2C(=O)Cc3cc(OC)c(OC)cc3C2c2ccc(F)cc2)cc1 (stereo not drawn)
inactive: Potency [1] | Potency [2] | Potency [3] | Potency [4]

O=Nc1c(O)n(Cc2cccc(C(F)(F)F)c2)c2ccccc12
inactive: Potency [1] | Potency [2] | Potency [4]
active: Potency [3] 47.8 µM
